Source: PubChem (National Center for Advancing Translational Sciences (NCATS))
Most compounds without a hit are left out; they make up all but 1.2% or so of the library.
PI4K2A block – blocks human PI4K2A kinase activity; purified PI4K2A, ADP-Glo luminescence, 1 h; stronger effect = lower value; Q9BTU6; actives 0.13% (n = 420,000); activity change, negative = inhibition, % at 76.9 µM; in the data active = activity change below about -50%; inconclusive = mostly about -30% to -49%;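 note: -100% = wells without enzyme as full effect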
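Compounds are screened against recombinant PI4K2A using PI as substrate and ATP, the latter dispensed at 300 microM. Reactions run one hour at ambient temperature before ADP-Glo detection; full inhibition defined by wells lacking enzyme.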
rTrxR1 inhibitor – blocks rat thioredoxin reductase 1. Potency, µM (titrated, usually from 114 µM), for the others: top-dose activity change, negative = inhibition, usual class: inhibitors. actives 1% (n = 390,000). recombinant rTrxR1, NADPH fluorescence consumption, selenite substrate; note: potency is the fitted concentration of half-maximal effect; nearly all actives have a fitted effect of over 65% in size
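Rat TrxR1 (90 nM in the dispensed reagent) was pre-reduced with 400 uM NADPH for 5 min at room temperature, then incubated with compound for 15 min. After 400 uM selenite was added, NADPH fluorescence (Ex 340/Em 450 nm) was followed for 8 min.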
PKM2 act – activators of human pyruvate kinase M2 | purified PKM2, Kinase-Glo ATP luminescence, activation; response scale: 0% is enzyme alone, no compound | Potency, µM (titrated, usually from 57.5 µM), inactives show at the highest dose activation, actives largely listed as activators | P14618 | actives 0.34% (n = 260,000); note: potency is the fitted concentration of half-maximal effect; nearly all actives have a fitted effect of over 55% in size
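Purified hPK-M2 (>95% pure) converted ADP (0.1 mM final) to ATP with 0.5 mM PEP in 50 mM imidazole pH7.2, KCl, MgCl2, Tween 20, BSA; 1 h at room temperature. ATP detected by Kinase-Glo luminescence.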
TrxR1 substrate – substrates of rat thioredoxin reductase 1 | Potency, µM (highest dose often 114 µM), for inactives: top-dose activity change, negative = substrate turnover | O89049 | purified TrxR1 substrate turnover, NADPH consumption readout | actives 0.01% (n = 390,000); note: potency is the fitted concentration of half-maximal effect; nearly all actives have a fitted effect of over 50% in size
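Rat TrxR1, dispensed at 90 nM, was prereduced with 400 uM NADPH (final) for 5 min at ~22 deg C, then incubated with compound 15 min before 400 uM selenite. A first-read NADPH fluorescence drop versus no-compound background flagged substrates.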
GALK inh – galactokinase (human) inhibition; Potency, µM (top dose mostly 57.5 µM), for the others: top-dose activity change, negative = inhibition, most hits filed as inhibitors; AID 1868; actives 0.007% (n = 270,000); P51570; Purified GALK, Kinase-Glo residual ATP luminescence; note: potency is the fitted concentration of half-maximal effect
Target sequence (P51570 whole entry, looked up): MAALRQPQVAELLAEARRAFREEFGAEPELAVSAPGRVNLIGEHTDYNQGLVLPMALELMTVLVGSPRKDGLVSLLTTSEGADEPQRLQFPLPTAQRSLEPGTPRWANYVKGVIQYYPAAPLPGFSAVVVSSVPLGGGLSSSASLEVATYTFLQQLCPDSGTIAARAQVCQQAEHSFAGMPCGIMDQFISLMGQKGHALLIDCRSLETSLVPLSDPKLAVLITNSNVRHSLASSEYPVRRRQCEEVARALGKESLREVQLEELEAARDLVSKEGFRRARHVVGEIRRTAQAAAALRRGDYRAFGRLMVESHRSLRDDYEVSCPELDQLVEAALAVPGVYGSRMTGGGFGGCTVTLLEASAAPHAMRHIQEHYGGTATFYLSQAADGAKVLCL
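GALK at 5 nM final was combined with compound, 35 uM ATP and 100 uM galactose in HEPES pH8.0 with MgCl2 and DTT. The reaction ran one hour at room temperature before luminescent ATP detection.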
An asterisk follows results filed as active; u = inconclusive; x = no result given; [ ] = remark or other dose. Unless noted, calls come from the whole dose curve; as a rule, active = well fitted curve in the direction sought with a large enough effect; inconclusive = small, poorly fitted or top-dose-only effect, or another doubt; inactive = no such curve, though single readings can be large; an effect the other way counts as inactive or inconclusive. Unless noted, % is set by controls: 0 for no effect and ±100 for the full control effect.

SMILES	PI4K2A block	rTrxR1 inhibitor	PKM2 act	TrxR1 substrate	GALK inh
CC(=O)c1c(C)n(-c2cccc(C)c2)c2ccc(OC(=O)COc3ccccc3)cc12	-2	9%	x	-2%	x
CCCCOC(=O)Nc1ccc(S(=O)(=O)Nc2ncccn2)cc1	-8	11%[57.1 µM]	-7%	5%[57.1 µM]	4%
CC(C)CCOc1ccc(CC(=O)NO)cc1	x	-5%	x	-1%	x
O=C(O)/C=C\C(=O)NNC(=O)c1cc(-c2ccccc2)n[nH]1	1	-12%	11%	0%	-1%
CC(=O)c1ccc(OCc2cc(C(=O)N3CC[C@@H]4CCCC[C@H]4C3)no2)cc1	4	25µM*	4%	-13%	4%
NC1=C(Cl)C(=O)c2ccccc2C1=O	-9	13µM*	x	-10%	x
COc1cccc(C(=O)NCc2cn3ccccc3n2)c1	-7	19%	x	-4%	x
O=C(NC(=S)Nc1cccc2cc(O)ccc12)c1ccccc1Br	-3	50µM*	1%	-4%	-11%
Cc1cccc(NC(=O)Cn2c(=O)n(Cc3ccccc3)c(=O)c3oc4ccccc4c32)c1C	-2	30%	x	5%	x
CCCCn1cnc2c(Sc3c([N+](=O)[O-])ncn3C)nc(N)nc21	-2	2.8µM*	x	-6%	x
Cn1nnc(-c2ccc(OCc3ccccc3F)cc2)n1	-56*	11%	-27%	2%	2%
Cc1csc(N=Nc2ccc(N(C)C)cc2)[n+]1[O-]	-79*	x	x	x	x
COc1cccc(CN(C(=O)/C=C/c2ccco2)C2CCS(=O)(=O)C2)c1 (stereo unspecified)	-16	13µM*	x	2%	-5%
COc1ccc2ccc3c(c2c1)N=C[C@]1(O3)N(C)c2ccccc2C1(C)C	-68*	13%	18%	u	-2%
CCCOc1ccc(C(=O)Nc2ccc3oc(-c4ccc(N(C)C)cc4)nc3c2)cc1	-3	26%	x	26%	x
Cc1cc(C)nc(SCc2cc(=O)c(OC(=O)c3ccc(S(=O)(=O)N(C)C)cc3)co2)n1	5	50µM*	5%	-2%	0%
CC(C)CNC(=O)OCc1cn(Cc2cc(F)ccc2F)nn1	-5	x	x	x	x
CC(C)C(=O)OCCCN1CCC2(CCC(c3ccccc3)CC2)C1=O (stereo unspecified)	0	x	x	x	x
COC(=O)c1sccc1NC(=O)Nc1ccc(OC)cc1	-57*	5%	-28%	1%	11%
O=C(OCc1cn(Cc2ccccc2F)nn1)N1CCOCC1	-1	x	x	x	x
CC(=O)c1cc(-c2cc(C(=O)O)cc([N+](=O)[O-])c2)c(=O)n2c1CCC2	-11	x	x	x	x
Cc1nc([N+](=O)[O-])c(Sc2nc3ccc([N+](=O)[O-])cc3[nH]2)n1Cc1ccccc1	4	2.5µM*	u	-13%	0%
c1cncc(CSc2nnc3ccc(-c4ccncc4)nn23)c1	4	25%	20%	3%	-1%
Cc1cccc(-c2nnc(SCC#N)n2C)c1	-1	12%	-6%	4%	4%
COc1ccc(NC(=O)N2CCc3ccccc32)cc1	-54*	2%	-50%	-4%	8%
SMILES	PI4K2A block	rTrxR1 inhibitor	PKM2 act	TrxR1 substrate	GALK inh
COc1ccc(-c2cc3nc(CCl)[nH]c(=O)c3s2)cc1	-50*	u	-36%	200%	7%
Cc1cc(C)c(S(=O)(=O)NCC(c2ccco2)S(=O)(=O)c2cccs2)c(C)c1 (stereo unspecified)	1	u	x	4%[57.1 µM]	x
CC(=O)N1N=C(c2ccc(Cl)cc2)CC1c1ccco1 (stereo unspecified)	1	3%	25µM*	-3%	-1%
CCOc1ccc(C(NC(=O)/C=C/c2ccco2)c2ccc(OC)c(OC)c2)cc1 (stereo unspecified)	-5	35µM*	12%	1%	-2%
CCOC(=O)c1cnc2ccc(C(=O)OC)cc2c1NCCN1CCOCC1	0	45µM*	-1%	7%	10%
Cc1nc([N+](=O)[O-])c(Br)n1CC(=O)c1ccc(F)cc1	12	2.5µM*	0%	6%	-4%
O=C(CC(Nc1ccccc1Cl)C(=O)O)c1ccccc1 (stereo unspecified)	-3	4.5µM*	13%	14%[57.1 µM]	-3%
COC(=O)CCC/C=C1/SCC(NC(=O)c2ccccc2)C1NC(C)=O (stereo unspecified)	-1	20%	2%	0%	6%
CN(CC(=O)Nc1cccc(Cl)c1)S(=O)(=O)c1ccc2c(c1)n(C)c(=O)c(=O)n2C	1	25µM*	x	-7%	3%
O=C(O)c1ccc(N/N=C/c2ccc3c(c2)OCO3)cc1	-67*	1%[57.1 µM]	-4%	1%[57.1 µM]	16%
O=C(NNC1=C(C(=O)C(F)(F)F)CCC1)c1ccccc1O	10	-22%	3%	-11%	1%
Cn1cnc([N+](=O)[O-])c1Sc1nc(N)nc2c1ncn2Cc1ccccc1	1	6.3µM*	x	-8%	x
CC(=O)N(C1=C(Cl)C(=O)c2ccccc2C1=O)C1CCCCC1	-6	u	3.5µM*	-8%[57.1 µM]	3%
CCOC(=O)C1(C)Oc2ccccc2C(C(=O)OC)=C1C(=O)OC (stereo unspecified)	-8	32µM*	x	2%	x
C=C(CC[C@]12OC(C(=O)O)C(O)(C(=O)O)C(C(=O)O)(O1)C(OC(=O)/C=C/[C@@H](C)C[C@@H](C)CC)C2O)[C@@H](OC(C)=O)[C@H](C)Cc1ccccc1 (stereo partly specified)	x	7%	x	3%	x
Cc1cc(Nc2ccccc2Cl)n2nc(-c3ccco3)nc2n1	-1	5%[57.1 µM]	x	5%[57.1 µM]	x
Cc1ccc(/C=C/C(=O)OCC(=O)NC(C)c2ccccc2)o1 (stereo unspecified)	-5	50µM*	x	-8%	x
CCN1CCN(C(c2ccccc2F)c2c(O)cc(C)n(CCOC)c2=O)CC1 (stereo unspecified)	-2	u	x	5%[57.1 µM]	x
c1coc(-c2nc3ccccc3nc2-c2ccco2)c1	-12	u	u	25%	4%
CC(C)CCNC(=O)[C@H]1COC(O)([C@H](Cc2ccccc2)NC(=O)[C@@H](NC(=O)OCc2ccccc2)C(C)C)CN1C (stereo partly specified)	2	x	x	x	x
COc1ccc(CN(Cc2ccccc2)C(=O)COC(C)=O)cc1COc1ccc(NC(C)=O)cc1	x	6%	x	-2%	x
Oc1cc(Nc2ccccc2)cc2cccnc12	-1	12%[57.1 µM]	x	-4%	x
